An excerpt weighted towards active compounds, which were near 3.9% of everything screened.
Anthrax LF inh2: Bacillus anthracis LF protease inhibitors, primary screen, biochemical, multiplex microsphere, MLPCN library; Lethal factor (Bacillus anthracis), P15917; 360,000 compounds, 0.12% hits; multiplex microsphere protease cleavage assay; inhibition, % at 10 µM; further: plate controls were buffer without enzyme for full effect and enzyme alone for no effect
Target sequence (P15917 whole entry, looked up): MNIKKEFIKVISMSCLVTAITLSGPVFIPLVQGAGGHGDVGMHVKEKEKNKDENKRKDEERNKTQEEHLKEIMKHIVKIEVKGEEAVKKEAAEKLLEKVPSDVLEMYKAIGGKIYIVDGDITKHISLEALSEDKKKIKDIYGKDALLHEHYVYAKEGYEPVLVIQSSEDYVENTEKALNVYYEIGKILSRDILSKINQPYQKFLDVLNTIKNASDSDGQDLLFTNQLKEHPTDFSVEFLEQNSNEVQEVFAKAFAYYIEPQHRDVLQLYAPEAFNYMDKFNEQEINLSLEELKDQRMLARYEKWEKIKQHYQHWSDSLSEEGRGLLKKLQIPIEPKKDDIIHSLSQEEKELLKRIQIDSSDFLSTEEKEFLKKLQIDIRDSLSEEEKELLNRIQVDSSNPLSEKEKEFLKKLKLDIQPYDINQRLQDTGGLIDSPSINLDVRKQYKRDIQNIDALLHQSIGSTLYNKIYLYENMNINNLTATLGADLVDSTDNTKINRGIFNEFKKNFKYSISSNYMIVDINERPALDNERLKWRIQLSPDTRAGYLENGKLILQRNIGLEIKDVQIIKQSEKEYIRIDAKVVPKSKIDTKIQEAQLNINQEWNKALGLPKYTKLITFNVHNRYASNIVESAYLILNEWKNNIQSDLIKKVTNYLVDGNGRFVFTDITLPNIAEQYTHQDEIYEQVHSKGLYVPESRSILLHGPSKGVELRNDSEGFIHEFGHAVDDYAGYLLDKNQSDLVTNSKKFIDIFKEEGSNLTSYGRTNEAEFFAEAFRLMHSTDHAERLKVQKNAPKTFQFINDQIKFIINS
BoNT A protease: BoNT/A light chain protease inhibitors, primary screen, biochemical, flow cytometry, MLPCN library; Botulinum neurotoxin type A light chain protease (Clostridium botulinum A str. ATCC 3502); multiplex microsphere protease substrate cleavage; inhibition, % at 10 µM; 360,000 compounds, 0.17% hits; AID 588499, 2011; further: plate controls were buffer without enzyme for full effect and enzyme alone for no effect
Bead autofluor: flagged as autofluorescent in microsphere protease counterscreen | compound autofluorescence counterscreen, microsphere flow cytometry; active compounds read high | fluorescence intensity (test concentration not listed) | 360,000 compounds, 3.1% hits; in the data active means fluorescence intensity above about 16000; inconclusive means no clear call, values can overlap the other calls
3CLpro inhibitor: SARS-CoV 3CLpro protease inhibitors, primary screen, biochemical, quenched FRET | inhibition, % at 6 µM | 290,000 compounds, 0.14% hits | Replicase polyprotein 1ab (Severe acute respiratory syndrome coronavirus), P0C6X7 | AID 1706, 2009 | recombinant SARS-CoV 3CLpro, quenched FRET peptide cleavage; in the data active means inhibition above about 12%
CCHFV vOTU inh: CCHFV vOTU protease inhibitors, primary screen, biochemical, Pep-AMC substrate, fluorescence. 370,000 compounds, 0.55% hits. inhibition, % at 11.5 µM; in the data active means inhibition above about 30%; further: 0% = vehicle wells with enzyme and 100% = no enzyme wells
BoNT F protease: BoNT/F light chain protease inhibitors, primary screen, biochemical, flow cytometry, MLPCN library; Botulinum neurotoxin type F light chain protease (Clostridium botulinum); Multiplex microsphere protease cleavage assay; inhibition, % at 10 µM; 360,000 compounds, 0.22% hits; in the data active means inhibition above about 35%, passing the limit was not always enough; inconclusive means no clear call, values can overlap the other calls; further: plate controls were buffer without enzyme for full effect and enzyme alone for no effect
* = called active by the depositor; ? = inconclusive; · = no result shown. Unless noted, no stated cut-off is given here; in the data, active means inhibition above about 30%; inconclusive means no clear call, values can overlap the other calls; inactive means below that.

SMILES	Anthrax LF inh2	BoNT A protease	Bead autofluor	3CLpro inhibitor	CCHFV vOTU inh	BoNT F protease
O=C(Nc1cccc(C(F)(F)F)c1)C1CCCN(S(=O)(=O)c2cnc[nH]2)C1 (stereo not given)	-3	2	22065*	-1	0	2
Clc1ccccc1-c1ccc(/C=N/n2cnnc2)o1	-4	0	16641*	-1	15	0
C=CCOc1c(CNc2ccc(C(=O)O)cc2)cccc1OC	-2	0	2150	-5	1	-3
CCOC(=O)c1c(-c2ccccc2Cl)cn2ccccc12	-8	2	21999*	-3	-37	3
CCOC(=O)c1c(NC(=O)C(Sc2ccccc2)c2ccccc2)sc(C(=O)N(C)C)c1C (stereo not given)	0	0	2345	6	24	-6
CC1CCN(CCc2nc3cc(NC(=O)COc4ccc([N+](=O)[O-])cc4)ccc3n2C)CC1	-2	1	5849	-1	14	-4
CCc1nnc(NC(=O)c2ccc(COc3ccc(C)cc3)o2)s1	1	-1	23447*	-1	5	-1
O=C(CCCc1ccccc1)NCc1cccnc1	0	-1	24595*	-6	-3	-3
O=C(CCSCCc1ccccn1)Nc1ccccn1	2	0	3279	0	4	0
COc1ccc(C(=O)NCc2cccnc2)cc1S(=O)(=O)N1CCCc2ccccc21	-4	0	3351	1	2	-7
O=C(O)c1ccc(NC(=O)c2ccc3c(c2)C(=O)N(c2ccccc2)C3=O)cc1	0	0	3956	-5	6	38*
CCOC(=O)c1cnn(CCOC(=O)c2cccs2)c1NC(=O)c1cccs1	0	1	22411*	-3	-10	3
Cc1ccc(S(=O)(=O)c2c(N)n(/N=C/c3ccco3)c3nc4ccccc4nc23)cc1C	-5	1	2315	-5	-8	0
C=CC(=O)NC1CCCCN(CC)C1=O (stereo not given)	·	·	·	·	9	·
NC(=O)NC(=O)CSc1nc(C2CCCCC2)n(-c2ccccc2)n1	0	0	2442	0	9	4
COc1ccc(C=NNC(=O)Cc2cc(=O)[nH][nH]2)c(OC)c1	·	·	·	·	0	·
CC(C)c1[nH]nc2c1C(c1cccs1)C(C#N)=C(N)O2 (stereo not given)	2	-4	20949*	0	8	-6
Cc1ccc(CN2C(=O)CCC2C(=O)NCc2cccnc2)cc1 (stereo not given)	-6	4	21210*	3	-12	2
Cc1noc(C)c1CSc1nnc2ccccn12	-8	3	19015*	2	-22	1
COCCCNC(=O)c1c(NC(=O)c2ccccc2Cl)n(Cc2ccccc2)c2nc3ccccc3nc12	12	?	18554*	1	-1	10
CCOC(=O)c1ccc(NC(=O)N2CCN(C3CCCCC3)CC2)cc1	-3	-1	16368*	2	-14	-3
COc1ccc(NC(=O)Cn2nnc(-c3ccccc3F)n2)cc1Cl	-1	1	3048	0	7	6
Cc1ccc(S(=O)(=O)N2c3ccccc3CC2C)cc1 (stereo not given)	-8	-1	3971	1	3	-2
Cc1nn(C)c(=O)n1-c1ccc(Oc2ccccc2)cc1	-2	3	21312*	-1	2	4
CCN(CC)CC(C)(C)COC(=O)c1oc2ccccc2c1C	-4	-1	4160	1	-3	4
O=C(CSc1ccccc1)NC1CCCCN(Cc2cccc(Cl)c2)C1=O (stereo not given)	·	·	·	·	3	·
COc1ccc(NC(=O)C2=C(C)NC(=O)NC2c2cccc(OC)c2OC)c(OC)c1 (stereo not given)	3	?	20365*	-1	-7	0
